Records with an inconclusive call do not appear. Entries that show only a call come without a potency. Unmarked numbers belong to inactive results. The source made the active and inactive calls. The call rests on the fitted dose curve; in most records, active means well fitted curve in the direction sought with a large enough effect in the repeat runs; inconclusive means weak or mixed curves; inactive means no such curve, though single readings can be large; an effect the other way counts as inactive or inconclusive.
How the values were obtained:
[1] = molecular target: Cytochrome P450 2C19 (Homo sapiens) (UniProt P33261); test: Cytochrome P450 Family 2 Subfamily C Member 19 (CYP2C19) small molecule antagonists: luciferase reporter qHTS assay (AID 1671197); further: nearly all actives have a fitted effect of over 65% in size; further: potency means the concentration at half of the fitted maximal effect; on activity change, negative = inhibition: series mostly up to about 120 µM
Chain of Cytochrome P450 2C19 (Homo sapiens) (P33261 whole entry, looked up): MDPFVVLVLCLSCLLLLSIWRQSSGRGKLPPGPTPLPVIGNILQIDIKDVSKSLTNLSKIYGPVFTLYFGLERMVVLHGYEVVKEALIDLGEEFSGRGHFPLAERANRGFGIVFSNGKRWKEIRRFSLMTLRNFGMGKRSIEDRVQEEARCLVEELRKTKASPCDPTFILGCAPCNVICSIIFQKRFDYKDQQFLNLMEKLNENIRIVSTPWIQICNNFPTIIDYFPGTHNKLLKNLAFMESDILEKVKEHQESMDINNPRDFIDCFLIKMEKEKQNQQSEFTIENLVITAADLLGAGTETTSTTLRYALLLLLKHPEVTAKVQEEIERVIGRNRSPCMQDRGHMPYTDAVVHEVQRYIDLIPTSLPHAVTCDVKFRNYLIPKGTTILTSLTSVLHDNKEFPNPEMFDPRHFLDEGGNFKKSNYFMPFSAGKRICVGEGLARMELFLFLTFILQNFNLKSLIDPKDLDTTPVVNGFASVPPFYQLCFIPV
Outline: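 P450-Glo CYP2C19 screening system; proluciferin substrate; DMSO compound stocks; 10 min RT preincubation; NADPH regeneration, 1 h at 37C; luciferin detection reagent, 20 min RT; luminescence as RLU.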

[2] = molecular target: Cytochrome P450 2C9 (Homo sapiens) (UniProt P11712); test: Cytochrome P450 Family 2 Subfamily C Member 9 (CYP2C9) small molecule antagonists: luciferase reporter qHTS assay (AID 1671198); further: nearly all actives have a fitted effect of over 50% in size; further: potency means the concentration at half of the fitted maximal effect; on activity change, negative = inhibition: series mostly up to about 120 µM
Chain of Cytochrome P450 2C9 (Homo sapiens) (P11712 whole entry, looked up): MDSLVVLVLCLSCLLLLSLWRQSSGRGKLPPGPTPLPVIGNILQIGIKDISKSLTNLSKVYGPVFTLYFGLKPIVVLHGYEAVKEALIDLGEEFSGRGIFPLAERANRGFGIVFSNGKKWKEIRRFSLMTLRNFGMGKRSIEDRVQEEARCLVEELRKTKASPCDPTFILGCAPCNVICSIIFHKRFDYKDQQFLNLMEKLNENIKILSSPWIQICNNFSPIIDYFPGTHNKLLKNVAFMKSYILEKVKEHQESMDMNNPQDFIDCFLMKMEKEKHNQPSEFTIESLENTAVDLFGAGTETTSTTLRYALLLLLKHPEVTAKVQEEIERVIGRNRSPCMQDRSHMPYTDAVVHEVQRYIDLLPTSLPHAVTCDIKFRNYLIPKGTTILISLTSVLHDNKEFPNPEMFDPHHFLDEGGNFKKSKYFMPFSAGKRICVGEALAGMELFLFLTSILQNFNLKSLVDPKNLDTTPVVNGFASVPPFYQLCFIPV
Outline: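 CYP2C9 activity was measured with a P450-Glo proluciferin substrate. Enzyme–substrate mix was held with compound for 10 min at room temperature, then NADPH regeneration solution was added for 1 h at 37C. Luciferin product was read as luminescence.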

[3] = molecular target: Cytochrome P450 1A2 (Homo sapiens) (UniProt P05177); test: Cytochrome P450 Family 1 Subfamily A Member 2 (CYP1A2) small molecule antagonists: luciferase reporter qHTS assay (AID 1671199); further: nearly all actives have a fitted effect of over 50% in size; further: potency means the concentration at half of the fitted maximal effect; on activity change, negative = inhibition: series mostly up to about 120 µM
Chain of Cytochrome P450 1A2 (Homo sapiens) (P05177 whole entry, looked up): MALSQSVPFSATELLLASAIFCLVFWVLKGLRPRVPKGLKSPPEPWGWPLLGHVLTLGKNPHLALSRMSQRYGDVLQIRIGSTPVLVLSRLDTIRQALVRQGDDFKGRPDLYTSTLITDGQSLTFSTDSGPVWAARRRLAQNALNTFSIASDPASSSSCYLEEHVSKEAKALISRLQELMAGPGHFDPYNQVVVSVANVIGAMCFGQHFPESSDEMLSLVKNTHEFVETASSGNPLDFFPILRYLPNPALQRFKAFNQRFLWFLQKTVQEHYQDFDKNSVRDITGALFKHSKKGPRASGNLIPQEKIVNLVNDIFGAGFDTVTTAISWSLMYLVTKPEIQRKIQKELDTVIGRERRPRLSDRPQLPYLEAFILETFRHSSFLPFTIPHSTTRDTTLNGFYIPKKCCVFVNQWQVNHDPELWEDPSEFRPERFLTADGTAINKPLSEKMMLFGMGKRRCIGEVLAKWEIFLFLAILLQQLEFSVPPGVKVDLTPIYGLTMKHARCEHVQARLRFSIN
Outline: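 Enzymatic CYP1A2 assay, human, luminescent: 10 min compound–enzyme–substrate preincubation, 1 h NADPH-dependent turnover, 20 min detection step, room temperature throughout. Reduced light indicates lower CYP1A2 activity.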

[4] = molecular target: Voltage-gated inwardly rectifying potassium channel KCNH2 (Homo sapiens) (UniProt Q12809); test: Human Ether-a-go-go-Related Gene (hERG) channel small molecule antagonists: fluorescence cell-based qHTS assay (AID 1671200);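 further: hERG-expressing U2OS cells given a thallium stimulus after FluxOR II dye loading; series mostly up to about 77 µM; nearly all actives have a fitted effect of over 50% in size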
Chain of Voltage-gated inwardly rectifying potassium channel KCNH2 (Homo sapiens) (Q12809 whole entry, looked up): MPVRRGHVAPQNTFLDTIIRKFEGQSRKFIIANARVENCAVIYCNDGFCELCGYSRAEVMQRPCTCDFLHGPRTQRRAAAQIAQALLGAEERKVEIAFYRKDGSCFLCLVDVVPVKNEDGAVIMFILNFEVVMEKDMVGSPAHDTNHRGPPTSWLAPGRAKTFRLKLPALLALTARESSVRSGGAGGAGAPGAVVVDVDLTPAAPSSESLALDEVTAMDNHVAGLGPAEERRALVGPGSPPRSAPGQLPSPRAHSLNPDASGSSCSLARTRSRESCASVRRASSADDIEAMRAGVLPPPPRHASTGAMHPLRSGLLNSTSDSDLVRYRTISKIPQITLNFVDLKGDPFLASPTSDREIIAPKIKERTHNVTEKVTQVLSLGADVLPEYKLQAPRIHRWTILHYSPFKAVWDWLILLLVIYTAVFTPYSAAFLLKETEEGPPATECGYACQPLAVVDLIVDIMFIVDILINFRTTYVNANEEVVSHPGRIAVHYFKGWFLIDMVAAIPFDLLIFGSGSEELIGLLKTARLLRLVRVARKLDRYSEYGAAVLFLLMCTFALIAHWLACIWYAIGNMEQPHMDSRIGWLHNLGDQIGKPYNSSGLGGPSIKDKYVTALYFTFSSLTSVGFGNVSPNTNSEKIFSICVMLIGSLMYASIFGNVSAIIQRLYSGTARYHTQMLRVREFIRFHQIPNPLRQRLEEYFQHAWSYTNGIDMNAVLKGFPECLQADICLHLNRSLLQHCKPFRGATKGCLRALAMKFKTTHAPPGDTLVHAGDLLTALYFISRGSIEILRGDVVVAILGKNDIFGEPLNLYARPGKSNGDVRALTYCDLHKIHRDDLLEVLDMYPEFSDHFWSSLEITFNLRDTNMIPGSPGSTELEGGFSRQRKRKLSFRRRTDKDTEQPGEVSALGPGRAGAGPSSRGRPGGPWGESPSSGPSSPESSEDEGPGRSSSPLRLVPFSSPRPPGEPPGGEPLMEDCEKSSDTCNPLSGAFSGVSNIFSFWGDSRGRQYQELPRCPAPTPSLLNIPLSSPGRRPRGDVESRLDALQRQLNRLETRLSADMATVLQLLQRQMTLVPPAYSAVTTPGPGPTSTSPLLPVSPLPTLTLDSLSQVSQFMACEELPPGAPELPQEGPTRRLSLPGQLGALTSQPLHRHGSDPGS
Outline: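 U2OS cells expressing the channel were plated at 1000 cells/well, incubated overnight at 37 C, then loaded with FluxOR II thallium-sensitive dye for 1 h at room temperature in the dark, with a further 10 min at room temperature before stimulation.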

[5] = molecular target: Cytochrome P450 3A4 (Homo sapiens) (UniProt P08684); test: Cytochrome P450 Family 3 Subfamily A Member 4 (CYP3A4) small molecule antagonists: luciferase reporter qHTS assay (AID 1671201); further: nearly all actives have a fitted effect of over 50% in size; further: potency means the concentration at half of the fitted maximal effect; on activity change, negative = inhibition: series mostly up to about 120 µM
Chain of Cytochrome P450 3A4 (Homo sapiens) (P08684 whole entry, looked up): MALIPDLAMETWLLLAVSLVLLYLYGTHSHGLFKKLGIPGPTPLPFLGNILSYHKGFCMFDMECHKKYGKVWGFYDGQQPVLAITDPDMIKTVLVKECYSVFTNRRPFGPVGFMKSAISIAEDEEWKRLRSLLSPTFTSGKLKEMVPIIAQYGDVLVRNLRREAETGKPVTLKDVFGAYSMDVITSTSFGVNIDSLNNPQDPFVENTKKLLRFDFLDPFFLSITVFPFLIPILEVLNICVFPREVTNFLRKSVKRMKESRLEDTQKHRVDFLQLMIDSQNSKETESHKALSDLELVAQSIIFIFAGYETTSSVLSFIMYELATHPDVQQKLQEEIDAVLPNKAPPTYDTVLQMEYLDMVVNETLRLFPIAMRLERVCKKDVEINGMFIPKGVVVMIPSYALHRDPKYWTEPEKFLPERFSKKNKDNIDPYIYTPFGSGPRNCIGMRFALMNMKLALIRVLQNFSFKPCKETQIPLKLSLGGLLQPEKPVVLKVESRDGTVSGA
Outline: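 P450-Glo CYP3A4 system with proluciferin substrate; compounds preincubated 10 min RT with enzyme-substrate mix, then NADPH regeneration added for 1 h RT. Detection reagent 20 min, luminescence read as relative luminescence units.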

Row | Compound | Potency [1] | Potency [2] | Potency [3] | Potency [4] | Potency [5] | activity change, negative = inhibition [1] | activity change, negative = inhibition [2] | activity change, negative = inhibition [3] | activity change, negative = inhibition [4] | activity change, negative = inhibition [5]
1 | CC1=CC(=O)CCC1 | inactive | inactive | inactive | inactive | inactive |  |  |  |  | 
2 | COCc1ccc(COC)cc1 | inactive | inactive | inactive | inactive | inactive |  |  |  |  | 
3 | CCO[Si](CCCN=C=O)(OCC)OCC | inactive | inactive | inactive | inactive | 35.6 µM (active) |  |  |  |  | 
4 | NC(=O)c1ncn([C@@H]2O[C@H](CO)[C@@H](O)[C@H]2O)c1O | inactive | inactive | inactive | inactive | inactive |  |  |  |  | 
5 | CCCC(C)CO (stereo not given) | inactive | inactive | 35.6 µM (active) | inactive | inactive |  |  |  |  | 
6 | CC(C)CCCC(C)NCCC(C)C (stereo not given) | inactive | inactive | inactive | inactive | inactive |  |  |  |  | 
7 | COc1cccc(OC)c1 | inactive | inactive | inactive | inactive | inactive |  |  |  |  | 
8 | CC(O)CN(CCCN(C)C)CCCN(C)C (stereo not given) | inactive | inactive | inactive | inactive | inactive |  |  |  |  | 
9 | COc1ccc2cc(C=O)ccc2c1 | 15.5 µM (active) | 17.4 µM (active) | 13.8 µM (active) | inactive | inactive |  |  |  |  | 
10 | COc1cccc(Br)c1 | inactive | inactive | inactive | inactive | inactive |  |  |  |  | 
11 | CC(=O)OC(C)(C)C | inactive | inactive | inactive | inactive | inactive |  |  |  |  | 
12 | CCCCCCCCCCCl | inactive | inactive | 32.2 µM (active) | inactive | inactive |  |  |  |  | 
13 | CCCCCCCCCCCCCCC | inactive | inactive | inactive | inactive | inactive |  |  |  |  | 
14 | O=C(O)/C=C/c1ccc(/C=C/C(=O)O)cc1 | 8.74 µM (active) | inactive | inactive | inactive | inactive |  |  |  |  | 
15 | CCCCCCCCCCC1CO1 (stereo not given) | inactive | inactive | inactive | inactive | inactive |  |  |  |  | 
16 | NCC[C@H](O)C(=O)N[C@@H]1C[C@H](N)[C@@H](O[C@H]2O[C@H](CN)[C@@H](O)[C@H](O)[C@H]2O)[C@H](O)[C@H]1O[C@H]1O[C@H](CO)[C@@H](O)[C@H](N)[C@H]1O |  |  |  |  |  | 3.5% [at 0.435 µM] | 0.45% [at 0.435 µM] | 12.4% [at 0.435 µM] | 0.203% [at 0.29 µM] | 8.51% [at 0.435 µM]
17 | C=C[Si](OC)(OC)OC | inactive | inactive | 34.2 µM (active) | inactive | inactive |  |  |  |  | 

Row | Compound | Potency [1] | Potency [2] | Potency [3] | Potency [4] | Potency [5] | activity change, negative = inhibition [1] | activity change, negative = inhibition [2] | activity change, negative = inhibition [3] | activity change, negative = inhibition [4] | activity change, negative = inhibition [5]
18 | CCCC=O | inactive | inactive | inactive | inactive | inactive |  |  |  |  | 
19 | Cc1onc(-c2ccccc2)c1-c1ccc(S(N)(=O)=O)cc1 | 7.76 µM (active) | 13.8 µM (active) | inactive | inactive | inactive |  |  |  |  | 
20 | CCC(=O)/C=C/c1ccc(OC)cc1 | 12.6 µM (active) | 39.9 µM (active) | 20 µM (active) | inactive | inactive |  |  |  |  | 
21 | Nc1ncnc2c1ncn2Cc1c(F)cccc1Cl | inactive | inactive | inactive | inactive | inactive |  |  |  |  | 
22 | CC(C)CCOC(=O)CC(C)C | inactive | inactive | inactive | inactive | inactive |  |  |  |  | 
23 | Nc1ccn(C2CO[C@H](CO)O2)c(=O)n1 (stereo not given in full) | inactive | inactive | inactive | inactive | inactive |  |  |  |  | 
24 | C[N+](C)(C)CC[N+]1(C)Cc2c(Cl)c(Cl)c(Cl)c(Cl)c2C1 | inactive | inactive | inactive | inactive | inactive |  |  |  |  | 
25 | NCCN1CCNC1=O | inactive | inactive | inactive | inactive | inactive |  |  |  |  | 
26 | CCCCCCC(=O)OCC | inactive | 71 µM (active) | inactive | inactive | inactive |  |  |  |  | 
27 | COC(C(=O)O)c1ccccc1 (stereo not given) | inactive | inactive | inactive | inactive | inactive |  |  |  |  | 
28 | COc1nc(C)nc(N)n1 | inactive | inactive | inactive | inactive | inactive |  |  |  |  | 
29 | CC12CCC(CC1=O)C2(C)C (stereo not given) | inactive | inactive | inactive | inactive | inactive |  |  |  |  | 
30 | Oc1cc(O)c2c(c1)O[C@H](c1ccc(O)c(O)c1)[C@H](O)C2 | inactive | inactive | inactive | inactive | inactive |  |  |  |  | 
31 | C[C@H]1O[C@@H](n2cc(F)c(=O)[nH]c2=O)[C@H](O)[C@@H]1O | inactive | inactive | inactive | inactive | inactive |  |  |  |  | 
32 | Nc1nc2c(ncn2CCC(CO)CO)c(=O)[nH]1 | inactive | inactive | inactive | inactive | inactive |  |  |  |  | 
33 | CC(C)N1C(=O)c2ccccc2C1=O | inactive | inactive | 35.6 µM (active) | inactive | inactive |  |  |  |  | 
34 | O=c1[nH]c(=O)n([C@H]2O[C@H](CO)[C@@H](O)[C@@H]2O)cc1/C=C\Br | inactive | inactive | inactive | inactive | inactive |  |  |  |  | 
